Values joined by “and” are separate entries in the source; they are usually repeats but may differ in a detail not shown here. Identical values can stand only once. Compounds without any hit were thinned out: in the full panel of roughly 79,000, 15% have a hit. Some compounds were tested as several samples or in several runs, with calls that do not always agree. Active and inactive are the calls of the source. Rule as the data show it: active = growth inhibition above about 70%; inactive = the rest.

The nature of experiment [1]: NCI Yeast Anticancer Drug Screen. Data for the rad50 strain (AID 155).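 Also: 0% = growth of vehicle-only cultures of the same strain.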 As to conditions: S. cerevisiae rad50 strain growth inhibition, stronger effect = higher value. The procedure, abridged: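 Growth of the mutant yeast was measured after compound exposure and referenced to vehicle-treated cultures.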
Experiment [2] is described as follows: NCI Yeast Anticancer Drug Screen. Data for the mec2-1 strain (AID 157). As to conditions: S. cerevisiae mec2-1 strain, stronger effect = higher value. The procedure, abridged:
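Test agents were screened against the mec2-1 yeast strain, with defined DNA repair or cell cycle alteration. Growth was scored as inhibition against vehicle-only controls.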

Experiment [3] in a line: NCI Yeast Anticancer Drug Screen. Data for the sgs1 mgt1 strain (AID 161).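 Also: 0% = growth of cultures given vehicle only.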 As to conditions: S. cerevisiae sgs1 mgt1 strain, stronger effect = higher value. The procedure, abridged:
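Genetically altered yeast, compound exposure, growth inhibition relative to vehicle.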

Experiment [4] is described as follows: NCI Yeast Anticancer Drug Screen. Data for the cln2 rad14 strain (AID 165).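 Also: 0% = growth equal to vehicle treated cultures.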 As to conditions: S. cerevisiae cln2 rad14 strain, stronger effect = higher value. Summed up: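 Growth of compound-exposed yeast (cln2 rad14 genotype) measured and expressed as inhibition relative to vehicle.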
Experiment [5] is described as follows: NCI Yeast Anticancer Drug Screen. Data for the bub3 strain (AID 167). As to conditions: S. cerevisiae bub3 mutant strain, stronger effect = higher value. Summed up:
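Whole-cell yeast assay. The mutant strain was incubated with compounds, and growth inhibition was determined by comparison with vehicle-treated cells.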

Experiment [6] is described as follows: NCI Yeast Anticancer Drug Screen. Data for the mlh1 rad18 strain (AID 175). As to conditions: S. cerevisiae mlh1 rad18 strain growth inhibition, stronger effect = higher value. Summed up: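 In this whole-cell yeast screen, a strain with altered DNA damage repair is challenged with compound, and its growth is measured against matched vehicle-treated controls.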
The mark [7] stands for this setting: at 5.0 µM (retest, dose inferred, filed as 0.5).
The mark [8] stands for this setting: at 50.0 µM (retest, dose inferred, filed as 5.0).

Regarding `c1ccc2c(NCCCCCCCCNc3c4ccccc4nc4ccccc34)c3ccccc3nc2c1`, the growth inhibition in experiment [1] (setting [7]) is 87% (active); in experiment [1] (setting [8]) it was 97% (active); in experiment [1] (at 50.0 µM), 85.3% (active); in experiment [2] (setting [7]), 89% (active); in experiment [2] (setting [8]), 98% (active); in experiment [2] (at 50.0 µM), 87.5% (active). The growth inhibition in experiment [3] (setting [7]) was 64% (inactive); in experiment [3] (setting [8]), 90% (active); in experiment [3] (at 50.0 µM) it was 75.4% (active); in experiment [4] (setting [7]), 44% (inactive); in experiment [4] (setting [8]) it was 83% (active); in experiment [4] (at 50.0 µM) it was 46.7% (inactive). The growth inhibition was 68% (inactive) in experiment [5] (setting [7]); 49% (inactive) in experiment [5] (setting [8]); 80.2% (active) in experiment [5] (at 50.0 µM); 91% (active) in experiment [6] (setting [7]); 97% (active) in experiment [6] (setting [8]).

On to `[Cl][Hg][Cl]`, for which the growth inhibition was 99% (active) in experiment [1] (setting [7]); 99% (active) in experiment [1] (setting [8]); 91.3% (active) in experiment [1] (at 50.0 µM); 100% (active) in experiment [2] (setting [7]); 100% (active) in experiment [2] (setting [8]); 93.3% (active) in experiment [2] (at 50.0 µM). The growth inhibition in experiment [3] (setting [7]) was 100% (active); in experiment [3] (setting [8]), 100% (active); in experiment [3] (at 50.0 µM), 94% (active); in experiment [4] (setting [7]), 99% (active); in experiment [4] (setting [8]), 99% (active); in experiment [4] (at 50.0 µM), 92.3% (active). The growth inhibition is 100% (active) in experiment [5] (setting [7]); 92% (active) in experiment [5] (setting [8]); 93.1% (active) in experiment [5] (at 50.0 µM); 100% (active) in experiment [6] (setting [7]); 99% (active) in experiment [6] (setting [8]); 92.4% (active) in experiment [6] (at 50.0 µM).

On to `C[Si]1(C)CCCCC2(C1)C(=O)NC(=O)NC2=O`, for which the growth inhibition was 0% (inactive) in experiment [1] (setting [7]); 17% (inactive) in experiment [1] (setting [8]); 16.4% (inactive) in experiment [1] (at 50.0 µM); 4% (inactive) in experiment [2] (setting [7]); 20% (inactive) in experiment [2] (setting [8]); 2.6% (inactive) in experiment [2] (at 50.0 µM). The growth inhibition was -1% (inactive) in experiment [3] (setting [7]); 58% (inactive) in experiment [3] (setting [8]); 51% (inactive) in experiment [3] (at 50.0 µM); -3% (inactive) in experiment [4] (setting [7]); 5% (inactive) in experiment [4] (setting [8]); 16.5% (inactive) in experiment [4] (at 50.0 µM). The growth inhibition in experiment [5] (setting [7]) is -5% (inactive); in experiment [5] (setting [8]) it was 13% (inactive); in experiment [5] (at 50.0 µM), 10.8% (inactive); in experiment [6] (setting [7]), -17% (inactive); in experiment [6] (setting [8]) it was 3% (inactive); in experiment [6] (at 50.0 µM), 8.5% (inactive).

For the compound `Clc1c(Cl)c(Cl)c([S][Pb]([c]2ccccc2)([c]2ccccc2)[c]2ccccc2)c(Cl)c1Cl`, the growth inhibition in experiment [1] (setting [7]) is 91% (active); in experiment [1] (setting [8]), 85% (active); in experiment [1] (at 50.0 µM), 98.5% (active); in experiment [2] (setting [7]), 96% (active); in experiment [2] (setting [8]), 92% (active); in experiment [2] (at 50.0 µM) it was 98.4% (active). The growth inhibition is 94% (active) in experiment [3] (setting [7]); 42% (inactive) in experiment [3] (setting [8]); 98.8% (active) in experiment [3] (at 50.0 µM); 84% (active) in experiment [4] (setting [7]); 89% (active) in experiment [4] (setting [8]); 97.7% (active) in experiment [4] (at 50.0 µM). The growth inhibition in experiment [5] (setting [7]) is 92% (active); in experiment [5] (setting [8]), 96% (active); in experiment [5] (at 50.0 µM) it was 98.5% (active); in experiment [6] (setting [7]), 92% (active); in experiment [6] (setting [8]), 92% (active); in experiment [6] (at 50.0 µM), 98.3% (active).

Regarding `Brc1ccc(N2C[N+](c3ccc(Br)cc3)=NC(c3ccccc3)=N2)cc1`, the growth inhibition in experiment [1] (setting [7]) was 23% (inactive); in experiment [1] (setting [8]), 94% (active); in experiment [1] (at 50.0 µM), 97.5% (active) and 18.3% (inactive); in experiment [2] (setting [7]), -2% (inactive); in experiment [2] (setting [8]), 96% (active); in experiment [2] (at 50.0 µM) it was 97.8% (active) and -1.3% (inactive). Further, the growth inhibition in experiment [3] (setting [7]) is 6% (inactive); in experiment [3] (setting [8]), 92% (active); in experiment [3] (at 50.0 µM), 98.5% (active) and 10.9% (inactive); in experiment [4] (setting [7]), 16% (inactive); in experiment [4] (setting [8]), 98% (active); in experiment [4] (at 50.0 µM), 98.5% (active) and 10.1% (inactive). The growth inhibition is 2% (inactive) in experiment [5] (setting [7]); 99% (active) in experiment [5] (setting [8]); 98.5% (active) and -3.05% (inactive) in experiment [5] (at 50.0 µM); 9% (inactive) in experiment [6] (setting [7]); 97% (active) in experiment [6] (setting [8]); 98.3% (active) and 13.1% (inactive) in experiment [6] (at 50.0 µM).

Take `O=C1[O][Hg][c]2cccc3cccc1c23`: the growth inhibition is 99% (active) in experiment [1] (setting [7]); 99% (active) in experiment [1] (setting [8]); 98.3% (active) in experiment [1] (at 50.0 µM); 100% (active) in experiment [2] (setting [7]); 99% (active) in experiment [2] (setting [8]); 99% (active) in experiment [2] (at 50.0 µM). Also, the growth inhibition in experiment [3] (setting [7]) is 99% (active); in experiment [3] (setting [8]), 99% (active); in experiment [3] (at 50.0 µM), 98.9% (active); in experiment [4] (setting [7]), 89% (active); in experiment [4] (setting [8]) it was 99% (active); in experiment [4] (at 50.0 µM), 98.2% (active). Besides, the growth inhibition in experiment [5] (setting [7]) was 100% (active); in experiment [5] (setting [8]) it was 58% (inactive); in experiment [5] (at 50.0 µM), 98.2% (active); in experiment [6] (setting [7]) it was 100% (active); in experiment [6] (setting [8]), 99% (active); in experiment [6] (at 50.0 µM) it was 97.5% (active).

For `CCC1CCCCN1CC(C(C)=O)C(c1ccccc1)c1c(O)c2ccccc2oc1=O` (stereo not drawn), the growth inhibition was 13% (inactive) in experiment [1] (setting [7]); 13% (inactive) in experiment [1] (setting [8]); 78.2% (active) in experiment [1] (at 50.0 µM); 0% (inactive) in experiment [2] (setting [7]); 0% (inactive) in experiment [2] (setting [8]); 64.8% (inactive) in experiment [2] (at 50.0 µM). The growth inhibition in experiment [3] (setting [7]) is 5% (inactive); in experiment [3] (setting [8]) it was 5% (inactive); in experiment [3] (at 50.0 µM) it was 79.3% (active); in experiment [4] (setting [7]), -6% (inactive); in experiment [4] (setting [8]), -6% (inactive); in experiment [4] (at 50.0 µM), 72.5% (active). Also, the growth inhibition in experiment [5] (setting [7]) is 6% (inactive); in experiment [5] (setting [8]), 6% (inactive); in experiment [5] (at 50.0 µM) it was 71.3% (active); in experiment [6] (setting [7]) it was 7% (inactive); in experiment [6] (setting [8]), 7% (inactive); in experiment [6] (at 50.0 µM), 75.3% (active).

Consider `O=C(c1ccccc1)c1c(CC(O)c2ccccn2)n(C(=O)c2ccccc2)c2ccccc12` (stereo not drawn), for which the growth inhibition is 6% (inactive) in experiment [1] (setting [7]); 88% (active) in experiment [1] (setting [8]); 77.5% (active) in experiment [1] (at 50.0 µM); -8% (inactive) in experiment [2] (setting [7]); 75% (active) in experiment [2] (setting [8]); 46.7% (inactive) in experiment [2] (at 50.0 µM). Moreover, the growth inhibition was 5% (inactive) in experiment [3] (setting [7]); 86% (active) in experiment [3] (setting [8]); 82.5% (active) in experiment [3] (at 50.0 µM); 12% (inactive) in experiment [4] (setting [7]); 88% (active) in experiment [4] (setting [8]); 65.7% (inactive) in experiment [4] (at 50.0 µM). For the same compound, the growth inhibition in experiment [5] (setting [7]) is -10% (inactive); in experiment [5] (setting [8]), 93% (active); in experiment [5] (at 50.0 µM), 74.2% (active); in experiment [6] (setting [7]), 2% (inactive); in experiment [6] (setting [8]), 86% (active); in experiment [6] (at 50.0 µM), 84% (active).

Values taken from PubChem BioAssay (NCI).
